# According to PubChem BioAssay (NCI):
# This is part of a sample that, as a whole, favours compounds with a hit. Of some 83,000 tested, about 20% had one in any assay.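 The endpoint reported here, percent growth, reads 100 for growth as untreated, 0 for no net growth and -100 for all cells dead.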 Unmarked numbers belong to inactive results. Activity calls are given as the source filed them. The calls were made as follows: active = growth percent below 10; inactive = the rest.
# Test system: HL-60(TB) leukemia
# Experiment: NCI-60 one-dose screen, 48 h (100 = growth as untreated, 0 = no growth, -100 = all killed)
# Conditions: 10 µM unless noted
row,SMILES,growth
1,COc1cc(-c2csc(NC(=O)Nc3ccc(Cl)c(C(F)(F)F)c3)n2)cc(OC)c1OC,-6.26% (active)
2,Fc1ccc(/C=C/[C@@H]2C[C@@H](F)CCO2)cc1,56.1%
3,CCOC(=O)c1c2c(n3ccc(NC(=O)CCN4CCCC4)cc13)C(=O)c1ncccc1C2=O,-34.2% (active)
4,NC(=NCCCOc1ccc(Cl)cc1)Nc1ccc(C(F)(F)F)cc1,94.4%
5,Nc1n[nH]c2cccc(C#Cc3cccc(C(=O)Nc4ccc(CN5CCOCC5)c(C(F)(F)F)c4)c3)c12,7.67% (active)
6,c1ccc(COc2ccc(Nc3ncnc4c3cnn4-c3ccccc3)cc2)cc1,99.8%
7,N#CCCCCCn1c2ccccc2c2c3c(c4c5ccccc5n(CCCCCC#N)c4c21)C(=O)N(O)C3=O,64.3%
8,C#CCOC(=O)[C@]1(C)CCC[C@]2(C)[C@H]3C[C@H]4C(C(C)C)=C[C@]3(CC[C@H]21)[C@@H]1C(=O)CCC(=O)[C@@H]14,64.7%
9,CSc1nc2c(c(=O)n1C)C(c1ccccc1)C1=C(N2)/C(=C/c2ccccc2)CCC1 (stereo unspecified),12.8%
10,Cc1cn(-c2cc(NC(=O)c3cccc(C#Cc4cccc5[nH]nc(N)c45)c3)cc(C(F)(F)F)c2)cn1,12.5%
11,O=C1C=CC(=O)N1C1CCCCCCCCCCC1,-9.95% (active)
12,Cc1ccc(C(=O)Nc2ccc(CN3CCN(C)CC3)c(C(F)(F)F)c2)cc1C#Cc1cncc2ncccc12,-65.1% (active)
13,NS(=O)(=O)c1ccc(N/C=C/C(=O)c2cc3ccccc3oc2=O)cc1,100%
14,CCCCCCCCCCC(=O)CCCCCCCCCC,95.4%
15,CC/C=C\CCC/C=C1/C(=O)C=C[C@@H]1C/C=C\CCCC(=O)OC,-9.11% (active)
16,CCCCCCCCOc1ccc(/C=N/Nc2cc(C)nc3ccc(Br)cc23)cc1,60.4%
17,CN1CCCN(CCNc2nccc(-c3c(-c4cccc(O)c4)nc4sccn34)n2)S1(=O)=O,69.2%
18,C=C1C(=O)O[C@H]2[C@H]1CC/C(C(=O)NCCCCCNC(=O)/C1=C/CC[C@@]3(C)O[C@H]3[C@H]3OC(=O)C(=C)[C@@H]3CC1)=C\CC[C@@]1(C)O[C@@H]21,89.4%
19,Cc1nc2sc(C(=O)Nc3ccccc3)c(N)c2cc1C(C)O (stereo unspecified),-2.23% (active)
20,C=C1c2c(C)nn(-c3ccc(N)cc3)c2N(C)C23CC1C1(C)c4c(C)nn(-c5ccc(N)cc5)c4N(C)C(C)(CC12)C3 (stereo unspecified),55.7%
21,O=C(O)c1ccc(-n2cc(/C=N/Nc3ccc(Cl)cc3Cl)c(-c3ccccc3)n2)cc1,-81.8% (active)
22,O=C(/C=C/c1cccs1)Nc1ncc(Cc2ccccc2F)s1,-40.2% (active)
23,c1ccc2c3c([nH]c2c1)C(c1ccc(C2NCCc4c2[nH]c2ccccc42)cc1)NCC3 (stereo unspecified),-63.2% (active)
24,CN(C)S(=O)(=O)Oc1ccc(-c2sc3cc(OS(=O)(=O)N(C)C)ccc3c2C(=O)c2ccc(OCCN3CCCCC3)cc2)cc1,53.2%
25,N#Cc1ncc(Br)c(NC2CCCCCC2)n1,111%
26,CC(=O)Nc1ccc(-c2cc3c(NCc4ccc(F)cc4)ncnc3s2)cc1,89.1%
